Hit rate of the full screen: of about 5,500 compounds, about 2,000 (36%) were called active. Inconclusive results (about 18%) are left out. No stated cut-off is given here; in the data, active means normalized growth mostly below about 0.91 (no sharp cut-off); inconclusive means no clear call, values can overlap the other calls; inactive means mostly above about 0.92. This is one part of the list.
Test: chemical genetic growth profiling, strain panel (AID 1159580);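 further: tested at 20 µM; growth read once vehicle control cultures reached saturation at 30 °C; 1 = growth at the plate median or of vehicle wells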
Conditions: growth OD

Measured: normalized growth

COc1cc(OC)c2ccc(=O)oc2c1
inactive: S. cerevisiae deletion strains, locus YJR075W, strain HOC1, stronger effect = lower value 1.01 | S. cerevisiae deletion strains, locus YKL009W, strain mrt4, stronger effect = lower value 0.966 | S. cerevisiae deletion strains, locus YKL068W, stronger effect = lower value 1.01 | S. cerevisiae deletion strains, locus YKL085W, strain MDH1 (second series), stronger effect = lower value 1.01 | S. cerevisiae deletion strains, locus YKL085W, strain MDH1, stronger effect = lower value 1.01 | S. cerevisiae deletion strains, locus YKL160W, strain elf1, stronger effect = lower value 0.977 | S. cerevisiae deletion strains, locus YKL190W, strain CNB1, stronger effect = lower value 1.01 | S. cerevisiae deletion strains, locus YKR001C, strain vps1, stronger effect = lower value 0.945 | S. cerevisiae deletion strains, locus YKR026C, strain gcn3, stronger effect = lower value 0.962 | S. cerevisiae deletion strains, locus YKR091W, strain srl3, stronger effect = lower value 0.99 | S. cerevisiae deletion strains, locus YLL001W, strain dnm1, stronger effect = lower value 0.94 | S. cerevisiae deletion strains, locus YLL026W, stronger effect = lower value 0.973 | S. cerevisiae deletion strains, locus YLL041C, strain sdh2, stronger effect = lower value 0.979 | S. cerevisiae deletion strains, locus YLR027C, strain aat2, stronger effect = lower value 0.977 | S. cerevisiae deletion strains, locus YLR039C, strain RIC1, stronger effect = lower value 0.974 | S. cerevisiae deletion strains, locus YLR058C, strain SHM2, stronger effect = lower value 1.01 | S. cerevisiae deletion strains, locus YLR102C, strain apc9, stronger effect = lower value 1.01 | S. cerevisiae deletion strains, locus YLR113W, strain HOG1, stronger effect = lower value 1.02 | S. cerevisiae deletion strains, locus YLR221C, strain rsa3, stronger effect = lower value 0.97 | S. cerevisiae deletion strains, locus YLR258W, strain gsy2, stronger effect = lower value 0.952 | S. cerevisiae deletion strains, locus YLR262C, strain YPT6 (second series), stronger effect = lower value 0.97 | S. cerevisiae deletion strains, locus YLR262C, strain YPT6, stronger effect = lower value 0.992 | S. cerevisiae deletion strains, locus YLR268W, strain sec22, stronger effect = lower value 1.01 | S. cerevisiae deletion strains, locus YLR320W, strain mms22, stronger effect = lower value 0.897 | S. cerevisiae deletion strains, locus YLR330W, strain CHS5, stronger effect = lower value 1 | S. cerevisiae deletion strains, locus YLR342W, strain FKS1 (second series), stronger effect = lower value 1.03 | S. cerevisiae deletion strains, locus YLR342W, strain FKS1, stronger effect = lower value 0.976 | S. cerevisiae deletion strains, locus YLR357W, strain rsc2, stronger effect = lower value 1.05 | S. cerevisiae deletion strains, locus YLR370C, strain arc18, stronger effect = lower value 0.981 | S. cerevisiae deletion strains, locus YLR371W, strain rom2, stronger effect = lower value 1.01 | S. cerevisiae deletion strains, locus YLR384C, strain iki3, stronger effect = lower value 0.975 | S. cerevisiae deletion strains, locus YLR418C, strain cdc73, stronger effect = lower value 1.01 | S. cerevisiae deletion strains, locus YML016C, strain PPZ1, stronger effect = lower value 1 | S. cerevisiae deletion strains, locus YML032C, strain rad52, stronger effect = lower value 0.982 | S. cerevisiae deletion strains, locus YML120C, strain ndi1, stronger effect = lower value 0.954 | S. cerevisiae deletion strains, locus YML124C, strain tub3, stronger effect = lower value 1.01 | S. cerevisiae deletion strains, locus YMR058W, strain fet3, stronger effect = lower value 0.957 | S. cerevisiae deletion strains, locus YMR078C, strain ctf18, stronger effect = lower value 0.996 | S. cerevisiae deletion strains, locus YMR125W, strain sto1, stronger effect = lower value 0.993 | S. cerevisiae deletion strains, locus YMR129W, stronger effect = lower value 0.988 | S. cerevisiae deletion strains, locus YMR205C, strain PFK2, stronger effect = lower value 0.97 | S. cerevisiae deletion strains, locus YMR223W, strain ubp8, stronger effect = lower value 0.976 | S. cerevisiae deletion strains, locus YMR231W, strain pep5, stronger effect = lower value 0.965 | S. cerevisiae deletion strains, locus YMR263W, strain SAP30, stronger effect = lower value 0.992 | S. cerevisiae deletion strains, locus YMR307W, strain GAS1, stronger effect = lower value 1.02 | S. cerevisiae deletion strains, locus YNL067W, strain RPL9B, stronger effect = lower value 0.989 | S. cerevisiae deletion strains, locus YNL071W, strain lat1, stronger effect = lower value 0.953 | S. cerevisiae deletion strains, locus YNL128W, strain TEP1, stronger effect = lower value 1.01 | S. cerevisiae deletion strains, locus YNL153C, strain GIM3, stronger effect = lower value 1.01 | S. cerevisiae deletion strains, locus YNL183C, strain NPR1, stronger effect = lower value 0.946 | S. cerevisiae deletion strains, locus YNL209W, strain ssb2, stronger effect = lower value 0.98 | S. cerevisiae deletion strains, locus YNL233W, strain BNI4, stronger effect = lower value 1 | S. cerevisiae deletion strains, locus YNL250W, strain rad50, stronger effect = lower value 0.992 | S. cerevisiae deletion strains, locus YNL271C, strain bni1, stronger effect = lower value 0.99 | S. cerevisiae deletion strains, locus YNL298W, strain CLA4, stronger effect = lower value 0.973 | S. cerevisiae deletion strains, locus YNL307C, strain MCK1, stronger effect = lower value 0.988 | S. cerevisiae deletion strains, locus YNL322C, strain KRE1 (second series), stronger effect = lower value 0.992 | S. cerevisiae deletion strains, locus YNL322C, strain KRE1, stronger effect = lower value 1 | S. cerevisiae deletion strains, locus YNR049C, strain mso1, stronger effect = lower value 0.982 | S. cerevisiae deletion strains, locus YNR052C, strain pop2, stronger effect = lower value 0.989 | S. cerevisiae deletion strains, locus YOL006C, strain TOP1, stronger effect = lower value 0.921 | S. cerevisiae deletion strains, locus YOL012C, strain htz1 1.64 | S. cerevisiae deletion strains, locus YOL147C, strain pex11, stronger effect = lower value 1 | S. cerevisiae deletion strains, locus YOR001W, strain rrp6, stronger effect = lower value 0.963 | S. cerevisiae deletion strains, locus YOR061W, strain CKA2, stronger effect = lower value 1 | S. cerevisiae deletion strains, locus YOR069W, strain VPS5, stronger effect = lower value 1.01 | S. cerevisiae deletion strains, locus YOR070C, strain gyp1, stronger effect = lower value 0.964 | S. cerevisiae deletion strains, locus YOR080W, strain dia2, stronger effect = lower value 0.969 | S. cerevisiae deletion strains, locus YOR083W, strain WHI5, stronger effect = lower value 0.968 | S. cerevisiae deletion strains, locus YOR106W, strain vam3, stronger effect = lower value 0.95 | S. cerevisiae deletion strains, locus YOR136W, strain idh2, stronger effect = lower value 1.01 | S. cerevisiae deletion strains, locus YOR144C, strain elg1, stronger effect = lower value 1.01 | S. cerevisiae deletion strains, locus YOR184W, strain ser1, stronger effect = lower value 0.949 | S. cerevisiae deletion strains, locus YOR231W, strain MKK1, stronger effect = lower value 0.991 | S. cerevisiae deletion strains, locus YOR265W, strain rbl2, stronger effect = lower value 0.977 | S. cerevisiae deletion strains, locus YOR270C, strain vph1, stronger effect = lower value 0.814 | S. cerevisiae deletion strains, locus YOR290C, strain snf2, stronger effect = lower value 0.936 | S. cerevisiae deletion strains, locus YOR316C, strain cot1, stronger effect = lower value 0.998 | S. cerevisiae deletion strains, locus YPL051W, strain arl3, stronger effect = lower value 0.968 | S. cerevisiae deletion strains, locus YPL055C, strain LGE1, stronger effect = lower value 0.971 | S. cerevisiae deletion strains, locus YPL078C, strain atp4, stronger effect = lower value 0.957 | S. cerevisiae deletion strains, locus YPL106C, strain sse1, stronger effect = lower value 0.926 | S. cerevisiae deletion strains, locus YPL240C, strain hsp82, stronger effect = lower value 0.985 | S. cerevisiae deletion strains, locus YPL241C, strain CIN2, stronger effect = lower value 1 | S. cerevisiae deletion strains, locus YPL256C, strain CLN2, stronger effect = lower value 1.05 | S. cerevisiae deletion strains, locus YPR119W, strain clb2, stronger effect = lower value 1 | S. cerevisiae deletion strains, locus YPR141C, strain kar3, stronger effect = lower value 1 | S. cerevisiae deletion strains, locus YPR163C, strain tif3, stronger effect = lower value 1.01 | S. cerevisiae deletion strains, locus YPR167C, strain met16, stronger effect = lower value 0.995 | S. cerevisiae deletion strains, strain wtn01, stronger effect = lower value 1 | S. cerevisiae strains, strain wild type, stronger effect = lower value 1.01
active: S. cerevisiae deletion strains, locus YNL248C, strain rpa49, stronger effect = lower value 0.872
